# Sampled rows, rich in hits. Any-hit rate of the full collection: about 3.6%.
# HSF1 inhib = HSF1 inhibitors in luciferase reporter cells, primary screen, cell-based, NIH3T3, luminescence | NIH3T3-HGL HSE-luciferase, MG132-induced, luminescence 8 h; active compounds read low | activity change, negative = inhibition, % at 7.5 µM (by protocol) | 0.77% of 300,000 active | AID 2098, 2009;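 active means more than half of replicate wells show activity change below -50%, luminescence cut by over half; inconclusive means some wells, but at most half, below -50%; inactive means no replicate well below -50%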;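 further: luciferase reports HSF-1 transcriptional activity via heat shock element; 0% = median of DMSO wells and -100% = zero luminescence signal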
# HSF-1 act = HSF-1 activators, primary screen, NIH3T3-HGL cells, MG132 stress, luminescence, single point | 1.7% of 300,000 active | activation, % at 9 µM | AID 504408, 2011 | NIH3T3-HGL HSF-1 luciferase reporter, 8 h; 100% = twice DMSO control signal;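 active means mean replicate activation of at least 50% with a set share of replicates each reaching 50%; inconclusive means only one of those two conditions met; inactive means mean below 50% and too few replicates reaching it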;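 further: 0% = median of the neutral control wells and 100% = twice that signal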
# EBV LMP1 NFkB = EBV LMP1-driven NF-kappaB luciferase reporter inhibitors, primary screen, cell-based, luminescence, single point; AID 504558, 2011; 0.69% of 350,000 active; inhibition, % at 12.5 µM; LMP1-induced NF-kappaB luciferase reporter cells; in the data active means inhibition above about 41%; inconclusive means no clear call, values can overlap the other calls;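 further: 0% = neutral control wells and 100% = reference inhibitor control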
# TWEAK Fn14 block = inhibitors of TWEAK-Fn14 signaling, primary screen, luciferase reporter cells, uHTS. TWEAK-stimulated Fn14 reporter cells, luciferase luminescence, 8 h. inhibition, % at 10 µM. 2% of 360,000 active. AID 1159606, 2016; in the data active means inhibition above about 50%
# TROY signal inh = inhibitors of TROY-driven NF-kB signaling, primary screen, Q293 LMP1-TROYcd cells, NF-kB luciferase, uHTS; Q293 LMP1-TROYcd NF-kB luciferase reporter, 4 h; inhibition, % at 10 µM; 0.98% of 360,000 active; AID 1347056, 2019;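 active means compounds whose plate-normalised and pattern-corrected inhibition of the luciferase reporter signal at the single screening dose is 50% or more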
# LGR2 inh = inhibitors of bursicon-induced LGR2 CRE-luciferase signal, primary screen, cell-based, HEK293, CRE-luciferase reporter, bursicon stimulation | bursicon-stimulated, 4 h | inhibition, % at 9.99 µM | Drosophila bursicon receptor LGR2 (rickets) | 0.35% of 380,000 active;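 active means drop in luminescence signal, shown as inhibition above about 50% in the replicate tests, limit read from the data, passing the limit was not always enough; inconclusive means probably only some replicates passing the limit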;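 further: agonist challenge used bursicon conditioned medium at about half maximal strength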
# The depositor's hits bear a star; ? = inconclusive; . = no result shown.
SMILES,HSF1 inhib,HSF-1 act,EBV LMP1 NFkB,TWEAK Fn14 block,TROY signal inh,LGR2 inh
COc1cccc(S(=O)(=O)Nc2ccc3c(c2)[C@@H]2C[C@H](CC(=O)N(C)C)O[C@H](CO)[C@@H]2O3)c1,.,.,.,.,.,-20
O=C(Nc1ccccc1)N1CC=C(c2ccccc2)CC1,22,33,.,.,.,.
C[C@@H]1CN([C@@H](C)CO)C(=O)Cc2cc(NC(=O)Cc3cn(C)c4ccccc34)ccc2O[C@@H]1CN(C)Cc1ccncc1,.,.,.,.,.,-16
COc1ccc(-c2[nH]ncc2CN2CCN(C3CCCCC3)C(=O)C2)cc1F,21,56*,5,9,15,-5
COc1cccc(CN(C)C(=O)c2ccc(OCC(=O)Nc3cccc(C(F)(F)F)c3)c(OC)c2)c1,-3,4,28,61*,40,9
Cc1cc(=O)[nH]c(NN=Cc2cc(Br)ccc2O)n1,.,.,56*,13,-24,-4
CCOc1ccccc1-n1c(SCC(=O)Nc2ccccc2C(=O)O)nc2ccccc2c1=O,-74*,-75,21,92*,78*,40
O=C(Cc1ccncc1)NCC[C@@H]1CC[C@H](NC(=O)C2CCOCC2)[C@@H](CO)O1,.,.,.,.,.,6
COc1ccc(Nc2ncc(C(=O)N3CCN(c4ccc(F)cc4)CC3)c3ccccc23)cc1,-5,14,5,53*,23,.
CCCN(C)C[C@@H]1Oc2ncc(Br)cc2C(=O)N([C@@H](C)CO)C[C@@H]1C,.,.,.,.,.,22
C[C@@H]1CN([C@@H](C)CO)C(=O)c2cc(NC(=O)C3CCCCC3)ccc2O[C@@H](C)CCCCO[C@@H]1CN(C)C(=O)NC1CCCCC1,.,.,.,.,.,3
Nn1cnnc1N/N=C/c1ccc(Cl)c([N+](=O)[O-])c1,-98*,-97,7,21,-4,?
Cc1cc(C(=O)COC(=O)c2ccc(Cl)c(S(N)(=O)=O)c2)c(C)n1CC1CCCO1 (stereo unspecified),-57*,-62,-13,64*,72*,24
Cc1cc(C(=O)Nc2cccc3c2O[C@H](CN(C)C(=O)Nc2ccc(C(F)(F)F)cc2)[C@@H](C)CN([C@@H](C)CO)C3=O)n(C)n1,.,.,.,.,.,-10
CCOc1ccc(-c2nc(-c3cccnc3)no2)cc1,-5,16,3,67*,0,.
COc1cccc(-c2nnc(SCc3nc4ccccc4[nH]3)n2N)c1,60,71*,-7,27,-63,-21
CCCNC(=O)[C@H]1[C@H](CO)[C@H]2Cn3c(ccc(-c4ccccc4)c3=O)[C@@H]1N2C(=O)C1CC1,.,.,.,.,.,31
Cc1ccnc(NC(=O)COc2ccc(Cl)cc2)n1,6,6,-5,-28,-6,-2
COc1ccc(NC(=O)Nc2cccc3c2O[C@@H](CN(C)C(=O)Nc2ccccc2)[C@@H](C)CN([C@H](C)CO)C3=O)cc1,.,.,.,.,.,32
COc1ccccc1CNC(=O)C[C@H]1C[C@H]2c3cc(NC(=O)CN(C)C)ccc3O[C@H]2[C@@H](CO)O1,.,.,.,.,.,-6
CC(NC(=O)Nc1nnc(C(F)(F)F)s1)(C(F)(F)F)C(F)(F)F,-14,-5,44*,30,55*,.
COc1ccc(NC(=O)c2c(-c3ccccc3Cl)noc2C)c(OC)c1,18,3,3,-20,-2,.
CC1=C(CC(=O)c2ccc(Cl)cc2)C(=O)c2ccccc2C1=O,-33,-45,-23,72*,70*,.
Cc1ccccc1-c1cnc2c(c1)C(=O)N([C@@H](C)CO)C[C@H](C)[C@@H](CN(C)C(=O)CN(C)C)O2,.,.,.,.,.,-14
COc1ccc(OCCN2C(=O)c3cccc(N)c3C2=O)cc1,39,59*,-21,-18,-21,-25
SMILES,HSF1 inhib,HSF-1 act,EBV LMP1 NFkB,TWEAK Fn14 block,TROY signal inh,LGR2 inh
N#CC(C#N)=NNc1ccc(S(=O)(=O)N2CCCCC2)cc1,4,-7,19,48,59*,.
CN1CCN(C(=O)[C@@H]2[C@@H](CO)[C@@H]3Cn4c(ccc(-c5cncnc5)c4=O)[C@@H]3N2CC2CCCC2)CC1,.,.,.,.,.,-11
O=C(CCN1C(=O)/C(=C/c2cccs2)SC1=S)Nc1cccc(O)c1,12,19,-1,6,54*,-8
COc1ccccc1C(=O)Nc1nc(-c2ccc(S(=O)(=O)N3CCOCC3)cc2)cs1,-22,-27,29,107*,65*,.
C[C@@H]1CN([C@H](C)CO)C(=O)c2cc(C#CCN(C)C)cnc2O[C@@H]1CN(C)C(=O)c1cnccn1,.,.,.,.,.,-9
O=C(Nc1nncs1)c1ccc(N2C(=O)C3C4C=CC(C4)C3C2=O)cc1 (stereo unspecified),-7,8,-2,-2,0,.
C[C@H](CO)N1C[C@H](C)[C@H](CN(C)S(=O)(=O)c2ccc(Cl)cc2)Oc2ccc(NC(=O)CCCN(C)C)cc2C1=O,.,.,.,.,.,-4
COc1ccccc1CN1CC(C(=O)NCCN2CCNC2=O)CCC1=O (stereo unspecified),-73*,-79,-9,-11,-23,-5
Clc1ccc(-c2cn3cc(Br)ccc3n2)cc1Cl,-18,-16,-35,58*,28,.
CN1CCC(OC(=O)c2cc3cc(Cl)cc(Cl)c3oc2=O)CC1,2,-10,22,77*,6,16
CN(C)CC#Cc1ccc([C@H]2[C@H](CO)N3CCCCN(C(=O)C4CCC4)C[C@@H]23)cc1,.,.,.,.,.,2
CCC(Sc1nc(C)cc(C)n1)C(=O)Nc1ccc(Cl)cn1 (stereo unspecified),-5,-7,3,59*,.,.
COc1ccc(Nc2nc3ccc(C)cc3cc2C#N)c(OC)c1,5,34,-13,85*,-21,.
Cc1cc(NC(=O)CN2C(=O)NC(C)(c3ccccc3)C2=O)no1 (stereo unspecified),-7,0,-10,-17,-1,10
C[C@@H]1CN([C@@H](C)CO)C(=O)c2cccc(NC(=O)C3CCCCC3)c2O[C@@H]1CN(C)Cc1ccncc1,.,.,.,.,.,-5
CO[C@H]1CN(C)C(=O)c2cc(NC(=O)CC(F)(F)F)ccc2OC[C@H](C)N(C(=O)c2ccccc2F)C[C@@H]1C,.,.,.,.,.,-1
COc1ccc(NC(=O)N2C[C@@H]3[C@H](c4ccccc42)[C@@H](CO)N3Cc2ccccn2)cc1,.,.,.,.,.,-5
CCC(C)(C)C1CCc2c(sc(NC(=O)c3ccccc3C(=O)O)c2C#N)C1 (stereo unspecified),-2,22,-8,9,72*,.
C[C@H](CO)N1C[C@H](C)[C@@H](CN(C)S(C)(=O)=O)Oc2ccc(NC(=O)C3CCCCC3)cc2CC1=O,.,.,.,.,.,3
C=CCn1c(O)c(N=NC(=S)Nc2ccc(OC)c(Cl)c2)c2ccccc21,7,55*,2,-5,-20,21
